Screens deposited in PubChem by National Center for Advancing Translational Sciences (NCATS).
HEK cytotox = HEK 293 cell cytotoxicity | AID 1345083 | Potency, µM (titrated, usually from 115 µM), for inactives: top-dose activity change, negative = cytotoxicity, usual class: inhibitors | HEK 293 viability, ATP luminescence (CellTiter-Glo), 48-72 h | 6.6% of 94,000 active; note: nearly all actives have a fitted effect of over 60% in size
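Cytotoxicity was scored by loss of ATP-coupled luminescence (CellTiter-Glo) in HEK 293 cells. Compound treatment ran 48 or 72 hr at 37 degree Celsius, 5% CO2, 95% humidity.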
NPR1 antag = antagonists of human natriuretic peptide receptor Npr1; AID 1347048; Potency, µM (doses to about 46.3 µM), without a hit: top-dose activity change, negative = inhibition, hits mostly inhibitors; 1.6% of 76,000 active; HEK293 hNpr1 GloSensor cGMP, ANP-stimulated luminescence; calls by dose curve; note: nearly all actives have a fitted effect of over 60% in size
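Compound pre-incubated 30 min at room temperature on GloSensor-loaded HEK293 cells stably carrying hNpr1 and the pGS-40F cGMP biosensor. Stimulation uses hNppA at 0.1 nM final; luminescence is taken at baseline and 20 min post-agonist.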
Luciferase inh = blocks purified firefly luciferase enzyme activity; P08659; purified P. pyralis luciferase, luminescence, biochemical; Potency, µM (series often up to 115 µM), most hits filed as inhibitors; 2.5% of 76,000 active; AID 1347043; note: nearly all actives have a fitted effect of over 65% in size
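FLuc 10nM, D-luciferin 10uM, ATP 10uM, Mg acetate 10mM, Tris acetate pH 7.5, Tween/BSA; cpd qHTS; enzyme added last; CCD luminescence.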
3T3 cytotox = kills NIH 3T3 cells | NIH 3T3 viability, CellTiter-Glo ATP luminescence, 48-72 h | AID 1345082 | 4.3% of 94,000 active | Potency, µM (top dose mostly 96.7 µM), for the others: at the top dose activity change, negative = cytotoxicity, hits mostly inhibitors; note: nearly all actives have a fitted effect of over 55% in size
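Viability of NIH 3T3 cells after 48 or 72 hr compound treatment at 37 °C was assessed by CellTiter-Glo, with luminescence imaged following a 10 min room-temperature step.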
* marks the source's active call; other numbers are inactive results; i = inactive; ? = inconclusive; / = no result shown; ! = not active in a repeat; [ ] = dose if it differs, or a comment. Rows were chosen to be rich in hits. Some 11% of all compounds tested hit in one or more screens of this group. Unless noted, calls come from the whole dose curve; as a rule, active = well fitted curve in the direction sought with a large enough effect; inconclusive = small, poorly fitted or top-dose-only effect, or another doubt; inactive = no such curve, though single readings can be large; an effect the other way counts as inactive or inconclusive. % is set by controls: 0 for no effect and ±100 for the full control effect; potency is the fitted concentration of half-maximal effect.

SMILES	HEK cytotox	NPR1 antag	Luciferase inh	3T3 cytotox
CCN(CC)C(=O)C[C@@H]1CCNC[C@@H]1Cc1cc(CC2CCCCC2)on1	70.8µM*	2.6%[70.6 µM]	i	25.1µM*
c1ccc(-c2cc3c(ccn3Cc3ccncc3)c(N3CCOCC3)n2)cc1	?	-7.8%[70.6 µM]	i	?
O=C(O)C1(Oc2ccc3ncccc3c2)CCN(c2cnccn2)CC1	i	-2.3%	i	i
c1ccc([C@@H]2C[C@@H]3C[C@H](N4CCNCC4)C[C@@H]3CO2)cc1	?	/	/	-29.7%
CCOCCOC1CCN(C(=O)c2cc(-c3cccc(OC)c3)n[nH]2)CC1	-22.5%	-2.6%	25.1µM*	-28.0%
O=C(NCc1cccs1)c1ccc2nnc(CC3CC3)n2c1	i	/	/	?
CC(C)C[C@@H]1N[C@H](C(=O)NCCN(C)C)Cc2c[nH]c3cccc1c23	100µM*	0.6%[70.6 µM]	i	56.2µM*
Cc1cc(C)n(-c2ccc(NC(=O)C3CCN(Cc4nnc(C)o4)CC3)cc2)n1	-15.5%	-5.4%	i	?
CC(C)(C)CC(=O)Nc1nc2c(s1)C[C@@H]1[C@](C)(CO)[C@H](O)CC[C@@]1(C)[C@@H]2CC(=O)NC1CCCC1	-11.3%	0.0%	i	?
O=C1Nc2ccccc2O[C@H]2C[C@@H]1N(Cc1ccc(C(F)(F)F)cc1)C2	70.8µM*	?	i	?
Cc1nn(C)c(C)c1CCC(=O)NCCc1ncc(C)n1C1CC1	2.9%	-17.6%	i	-2.3%
CNC(=O)c1cc2cc(-c3c(C)noc3C)nc(-c3cccc(OC)c3OC)c2o1	?	4.7%[70.6 µM]	i	?
CC(C)OC(=O)N(C)Cc1cccc(N2CCN(C(=O)c3c(Cl)cccc3Cl)CC2)c1F	35.5µM*	/	/	?
COc1ccc(-c2ccc(C(=O)N3CCCC3)cc2)nn1	25.1µM*	/	/	17.8µM*
CC1=C[C@@H](CNCCN(C)C)[C@H](C(C)C)C[C@H]1Cc1nnc(C(C)(C)C)o1	?	0.9%[70.6 µM]	i	70.8µM*
COc1ccccc1CNC(=O)c1cc2cn(C(C)C)cc2s1	?	?	i	-25.2%
COc1ccc(Nc2ccc3c(n2)CN(Cc2ccccc2F)C(=O)CO3)cc1	63.1µM*	?	i	?
CC(C)Oc1cccc(-c2n[nH]c3c2CC(=O)N(CCOc2ccccc2)C3)c1	?	-21.1%[70.6 µM]	?	?
O=S(=O)(c1ccccc1)N1CCN(c2cc(C3CC(O)C3)ncn2)CC1 (stereo not drawn)	39.8µM*!	-20.8%	i	?
OCC1CN(Cc2cc(F)cc(Br)c2)CC12CCNCC2 (stereo not drawn)	31.6µM*	1.9%	i	?
CC(C)C(=O)N1CCc2c(n(Cc3ccccc3)n(-c3ccccc3)c2=O)C1	3.7%[172 µM]	-3.0%[70.6 µM]	i	22.4µM*
COc1ccc(-c2cc(C(=O)NC3CC3)c3c(C)nn(-c4ccccc4)c3n2)cc1	?	/	/	22.4µM*
O=C(c1ccc(Cl)cc1)N1CCCC2(CN[S+](=O)([O-])c3cccnc3N2)C1 (stereo not drawn)	1.5%	/	/	-3.4%
Cn1ccc(NC(=O)[C@@H]2C[C@H](c3ccc(F)cc3)N(Cc3ccccc3Cl)C2)n1	50.1µM*	?	i	?
Cc1ccc(NC(=O)Cn2cccc2-c2nc(-c3ccc4c(c3)OCO4)no2)cc1	?	1.1%	i	-26.9%
SMILES	HEK cytotox	NPR1 antag	Luciferase inh	3T3 cytotox
COc1ccccc1-c1cccc(C(=O)N2CCC[C@H]2C(=O)NC2CCCC2)c1	-7.3%	/	/	-4.3%
O=C(NCCC1=CCCCC1)c1cc2n(n1)CC(c1ccc3c(c1)OCO3)OC2 (stereo not drawn)	70.8µM*	?	i	?
COC(=O)CNC(=O)C1CCCN(Cc2cccc(-c3cccs3)c2)C1 (stereo not drawn)	-10.8%	/	/	?
COc1ccc(Nc2ccnc(N3CCC(N[S+](=O)([O-])c4c(C)noc4C)CC3)n2)cc1	44.7µM*	/	/	39.8µM*
COc1ccc(-c2nnc3ccc(NC(C)C)nn23)nc1	-10.0%[230 µM]	-3.4%[70.6 µM]	i	50.1µM*
C=CCCC(CN1CCSCC1)Oc1ncc(C)c(N(C)C)n1 (stereo not drawn)	?	-11.7%	i	?
Cc1noc(-c2ccco2)c1C(=O)NCCC(c1ccccc1)c1ccccc1	39.8µM*	-13.9%	i	?
CCN(CC)Cc1cnc2c(C(=O)NCC(C)c3ccccc3)cnn2c1 (stereo not drawn)	?	-0.8%	i	-2.6%
O=C(Nc1ccccc1)N[C@H]1CO[C@H]2[C@@H]1OC[C@@H]2Nc1nccc(C2CCCC2)n1	-29.6%[172 µM]	1.7%[70.6 µM]	i	?
O=C(CC1C(=O)NCCN1Cc1cccc(Oc2ccccc2)c1)NCc1ccco1 (stereo not drawn)	25.1µM*	6.3%	i	?
COc1ccc(Nc2ccc3nnc(-c4ccc(C)cn4)n3n2)cc1	70.8µM*	-6.8%[70.6 µM]	i	?
COc1ccc(OCC(O)CN2CCC(=O)N(C3CCCC3)Cc3ccccc32)cc1 (stereo not drawn)	39.8µM*	/	/	?
COc1ccc(C(=O)N2CCOCC3(CN(Cc4ccccc4)C3)C2)cc1	10µM*	2.0%[70.6 µM]	i	?
CN1CC2(CCN(C(=O)Cc3c[nH]c4ccccc34)CC2)CC1C(=O)N1CCOCC1 (stereo not drawn)	-1.8%	-1.9%	i	-2.6%
c1ccc(OCc2noc(CN3CCN(C(c4ccccc4)c4ccccc4)CC3)n2)cc1	?	3.2%	i	-8.0%
Cc1ccccc1CN1Cc2nc(-c3ccc4c(c3)OCO4)ccc2OCC1=O	35.5µM*	-20.9%[70.6 µM]	i	?
Cc1cc(C)c2[nH]c(C(=O)N3CCN(Cc4ccccc4)C(=O)C3C)c(C)c2c1 (stereo not drawn)	35.5µM*	4.9%	i	25.1µM*
O=C(Nc1ccccc1)N1CCCC1C(=O)N1CCCC1c1nc2ccncc2[nH]1 (stereo not drawn)	i	/	/	-0.4%
Cc1noc(-c2cn(C3CCN(C(=O)c4ccc(C)s4)CC3)nn2)n1	-8.7%	25.0%	i	-25.7%
CN1N=C(C(=O)N2CCOC(Cc3cccc4ccccc34)C2)CCC1=O (stereo not drawn)	-4.5%	2.6%	i	?
CC1CCCN(C(=O)c2cc(-c3ccccc3C(F)(F)F)nc3c2cnn3C)C1 (stereo not drawn)	?	/	/	-34.2%
O=C(NC1CCCCCC1)c1ccc2nc(-c3cccnc3Cl)oc2c1	i	/	/	-9.8%[138 µM]
Cc1ccc(C2Cn3nnc(C(=O)N4CCC(C(=O)NC(C)C)CC4)c3CO2)cc1 (stereo not drawn)	-1.6%	-9.5%	20µM*	i
COc1cccc(-c2cc(C3CCN(C(=O)Nc4ccccc4C(F)(F)F)CC3)[nH]n2)c1	22.4µM*	-6.5%	i	31.6µM*
O=C(NCc1ccncc1)c1cc(C2CC2)nc2c1c(C1CCCN1)nn2-c1ccccc1 (stereo not drawn)	44.7µM*	/	/	20µM*
Cc1csc(Nc2ccc3c(n2)CN(Cc2ccc(F)cc2)C(=O)CO3)n1	8.91µM*	?	i	?
CCn1ccc(C(=O)N2CCC3(CC2)c2[nH]c4ccc(OC)cc4c2CCN3C)n1	-18.2%	7.6%	i	-1.1%
CC1CCCN(C(=O)c2cc(-c3ccc(C(F)(F)F)cc3)nc3c2cnn3C)C1 (stereo not drawn)	44.7µM*	/	/	?
